High-throughput results: PubChem BioAssay, National Center for Advancing Translational Sciences (NCATS)
HP1b binding inh: blocks HP1-beta chromodomain binding to methylated histone tails; P83916; AlphaScreen HP1-beta / biotin-H3K9me3 peptide binding; Potency, µM (top dose mostly 114 µM), usual class: inhibitors; actives 0.56% (n = 390,000); also: nearly all actives have a fitted effect of over 70% in size
Target sequence (P83916 whole entry, looked up): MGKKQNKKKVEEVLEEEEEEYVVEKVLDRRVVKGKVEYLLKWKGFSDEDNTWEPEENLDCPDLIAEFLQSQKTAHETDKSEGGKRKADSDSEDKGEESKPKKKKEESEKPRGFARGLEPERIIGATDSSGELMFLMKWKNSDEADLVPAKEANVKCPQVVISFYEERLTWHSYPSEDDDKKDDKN
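AlphaScreen: HP1-beta (50 nM) preformed 30 min with biotin-H3(1-18)K9me3 peptide (50 nM) in PBS pH 7.4, 0.01% Tween-20. Compound added for 30 min at RT, then streptavidin donor/nickel chelate acceptor beads (10 ug/mL) for 30 min.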
BAZ2B block: inhibitors of human BAZ2B bromodomain. AlphaScreen BAZ2B-H3K14Ac peptide displacement. Potency, µM (titrated, usually from 114 µM), hits mostly inhibitors. actives 4.4% (n = 360,000). AID 504333; also: nearly all actives have a fitted effect of over 60% in size
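Protein-peptide AlphaScreen: BAZ2B 50 nM, b-H3K14Ac 50 nM, 1x PBS pH 7.4 + 0.01% Tween-20. Preincubation 30 min RT; cpd 30 min RT (top 110 uM); beads 20 min RT, light-protected.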
JMJD2A Tudor: blocks the human JMJD2A Tudor domain. Potency, µM (series often up to 114 µM), hits mostly inhibitors. AID 504339. AlphaScreen JMJD2A-Tudor / H3K4me3 peptide binding. actives 4.4% (n = 390,000). O75164; also: nearly all actives have a fitted effect of over 50% in size
Sfp inh: blocks B. subtilis Sfp PPTase activity; Q9F4F7; Biochemical Sfp PPTase activity, qHTS; Potency, µM, hits mostly inhibitors; actives 3.5% (n = 310,000);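 also: the enzyme is Sfp with the accession as filed and its product quenches rhodamine fluorescence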
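Compounds were incubated with enzyme (final 15 nM) for 15 min at room temperature before substrate addition started the reaction. Fluorescence at 525 nm excitation, 598 nm emission was recorded immediately and after 30 minutes.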
G9a block: blocks human histone lysine methyltransferase G9a; G9a H3K9 monomethylation, AlphaScreen, 2 h; Potency, µM (highest dose often 102 µM), hits mostly inhibitors; actives 8.8% (n = 350,000); AID 504332; also: nearly all actives have a fitted effect of over 75% in size
Target sequence (Q96KQ7 913-1193 limits assumed): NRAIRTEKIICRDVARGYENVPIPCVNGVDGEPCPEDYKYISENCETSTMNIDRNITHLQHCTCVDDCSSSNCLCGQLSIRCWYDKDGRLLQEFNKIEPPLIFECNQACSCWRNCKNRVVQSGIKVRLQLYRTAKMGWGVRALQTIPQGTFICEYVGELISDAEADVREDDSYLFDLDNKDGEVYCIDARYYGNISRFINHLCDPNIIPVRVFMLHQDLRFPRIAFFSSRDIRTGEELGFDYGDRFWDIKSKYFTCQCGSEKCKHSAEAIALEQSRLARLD
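AlphaScreen detection with an anti-monomethyl H3K9 antibody quantified product after a 2 h room-temperature reaction containing 500 nM biotinylated H3K9 peptide, 20 µM SAM and 20 nM enzyme, which had been preincubated 15 min with compound.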
L3MBTL1 inh: inhibitors of human L3MBTL1 | Q9Y468 | AlphaScreen L3MBTL1–H3K9me1 peptide binding | actives 0.66% (n = 230,000) | Potency, µM (top dose mostly 57.1 µM), actives largely listed as inhibitors; also: nearly all actives have a fitted effect of over 60% in size
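Displacement of a biotinylated histone H3(1-15) peptide monomethylated at Lys9 (75 nM) from L3MBTL1 (50 nM) was measured by AlphaScreen after a 30 min room-temperature compound incubation; cefsulodin titration served as intraplate control.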
Large screens that a line does not name were inactive. Compounds with a hit are over-represented: about 12% of the library has one in this group of screens. Calls follow the shape of the dose curve; as a rule, active = well fitted curve in the direction sought with a large enough effect; inconclusive = small, poorly fitted or top-dose-only effect, or another doubt; inactive = no such curve, though single readings can be large; an effect the other way counts as inactive or inconclusive.

O=S(=O)(NCC(c1cccnc1)N1CCN(c2ccccc2)CC1)c1cccs1 (configuration not stated)	BAZ2B block inconclusive, G9a block inconclusive (no result: L3MBTL1 inh)
Cc1cccc(CN2CCN(CCCc3ccccc3)CC2)c1	BAZ2B block inconclusive, Sfp inh inconclusive (no result: HP1b binding inh, JMJD2A Tudor, G9a block)
COc1ccc(NC(=O)COC(=O)c2cc3c(s2)CCC3)cc1	HP1b binding inh inconclusive, BAZ2B block 79.4µM, JMJD2A Tudor inconclusive, L3MBTL1 inh inconclusive (no result: Sfp inh)
CC(N)=NCCCC[C@H](N)C(=O)O	none (no result: HP1b binding inh, BAZ2B block, JMJD2A Tudor, G9a block, L3MBTL1 inh)
CN(CCCC(=O)O)c1ccc(N=Nc2ccc([N+](=O)[O-])cc2)cc1	HP1b binding inh 11µM, JMJD2A Tudor 22µM (no result: BAZ2B block, Sfp inh, G9a block, L3MBTL1 inh)
CCCn1nnc(NC(=S)NC(=O)CC)n1	HP1b binding inh inconclusive, JMJD2A Tudor 2.82µM, Sfp inh 39.8µM, G9a block 8.91µM (no result: L3MBTL1 inh)
CCC1CN(C(=O)Nc2ccc(Br)cc2F)c2ccccc2S1 (configuration not stated)	none (no result: Sfp inh, L3MBTL1 inh)
COC(=O)Cc1c(C)c2ccc3c(c2oc1=O)CN(Cc1ccccc1Cl)CO3	JMJD2A Tudor inconclusive (no result: Sfp inh, L3MBTL1 inh)
CCOc1ccc(NC(=O)COc2ccc(-n3cnnn3)cc2)cc1	none (no result: Sfp inh)
N#Cc1ccc(Cl)cc1NC(=O)CNc1cccc(S(=O)(=O)N2CCCC2)c1	G9a block 45µM (no result: Sfp inh)
COCCN(C(=S)Nc1c(C)cc(C)cc1C)C(C)c1cccnc1 (configuration not stated)	HP1b binding inh inconclusive, Sfp inh 11.2µM, G9a block 7.08µM
CCOC(=O)c1[nH]c(=S)[nH]c1C	JMJD2A Tudor 5µM (no result: BAZ2B block, Sfp inh, G9a block, L3MBTL1 inh)
Cc1cc(C)cc(-n2ccnc2SCC(=O)Nc2cccc3ccccc23)c1	HP1b binding inh inconclusive, BAZ2B block 7.08µM, JMJD2A Tudor 22.4µM, G9a block 12.6µM (no result: Sfp inh, L3MBTL1 inh)
S=C(Nc1ccc(Cl)cc1)Nc1cccc2cnccc12	Sfp inh inconclusive, G9a block 45µM
COc1ccccc1-c1nccc(-n2ccnc2)n1	none (no result: HP1b binding inh, BAZ2B block, JMJD2A Tudor, G9a block, L3MBTL1 inh)
COCCCNC(=O)c1cc2c(-c3cccc(OC)c3)nn(C)c2s1	none (no result: L3MBTL1 inh)
COc1ccc(NC(=O)CCc2c(C)nc3c(-c4ccc(F)cc4)c(C)nn3c2C)c(OC)c1	none (no result: Sfp inh, L3MBTL1 inh)
C/C(=N\N1C(=O)c2ccccc2NC1c1ccco1)c1ccccc1O (configuration not stated)	HP1b binding inh inconclusive, BAZ2B block 71µM, JMJD2A Tudor inconclusive
O=C(Nc1ccc(N2CCCC2)c(Cl)c1)c1ccc([N+](=O)[O-])cc1	none
Cc1ccc(C(=O)N2CCc3cc(CNS(=O)(=O)c4ccc(Cl)s4)ccc32)cc1	none (no result: Sfp inh, L3MBTL1 inh)
CSc1ncccc1C(=O)NCC(=O)Nc1ccc(F)c(F)c1	G9a block 3.2µM (no result: L3MBTL1 inh)
COc1ccc(S(=O)(=O)Nc2cc(C(=O)NCCC(C)C)ccc2N2CCOCC2)cc1	G9a block 50µM
COc1ccc(C(=O)c2coc3ccc(O)c(CN4CCCCC4)c23)cc1	G9a block 25.1µM
Cc1oc(-c2ccc(Cl)cc2)cc1-c1nn2c(-c3ccco3)nnc2s1	BAZ2B block 35.5µM, G9a block inconclusive (no result: HP1b binding inh, JMJD2A Tudor)
Fc1cccc(NC(=S)Nc2cccnc2)c1	Sfp inh 35µM, G9a block inconclusive
CCc1cccc(C)c1NC(=O)CCCn1nc(C)c2sc3ccccc3c2c1=O	none (no result: Sfp inh, L3MBTL1 inh)
CC1=C(c2ccc(C(C)C)cc2)S(=O)(=O)N=C1N1CCC(C(=O)Nc2ccc(C)cc2)CC1	none (no result: Sfp inh, L3MBTL1 inh)
CCc1ccc2c(c1)/C(=C/C(=O)c1cccs1)C(=O)N2	BAZ2B block 11.2µM, JMJD2A Tudor 12.6µM, Sfp inh 44.7µM, G9a block 11.2µM
Cc1[nH]c2ccccc2c1Cc1n[nH]c(=S)n1C	JMJD2A Tudor 6.3µM, G9a block 2µM
COc1ccc(C)cc1NC(=O)CN1CCN(S(=O)(=O)c2ccc(C(C)C)cc2)CC1	none
COc1ccc(C(=O)Nc2ccc(C(=O)N3CCCCC3)cc2)cc1OC	none (no result: L3MBTL1 inh)
CCCC(=O)NC(c1ccco1)c1c(O)ccc2ccccc12 (configuration not stated)	G9a block 12.6µM
CC(C)c1ccc(S(=O)(=O)c2nnn3c2nc(N2CCN(C)CC2)c2sccc23)cc1	none (no result: Sfp inh, L3MBTL1 inh)
Clc1ccc(N2CCN(c3ncnc4c3nc3n4CCCC3)CC2)cc1	none (no result: Sfp inh, L3MBTL1 inh)
CCOC(=O)C1=C(C)N=c2s/c(=C\c3cccc(OCC(=O)O)c3)c(=O)n2C1c1ccccc1OC (configuration not stated)	BAZ2B block 50µM, JMJD2A Tudor inconclusive, Sfp inh 79µM, G9a block 40µM (no result: L3MBTL1 inh)
C[C@@]12C=CC(=O)C=C1CCC1C3CC(O)[C@@](O)(C(=O)CO)[C@]3(C)CC(O)[C@]12F (some centres not stated)	none (no result: HP1b binding inh, BAZ2B block, JMJD2A Tudor, L3MBTL1 inh)
Cc1c(N2C(=O)CS/C2=N\N=C\c2ccc(Cl)cc2)c(=O)n(-c2ccccc2)n1C	none
O=C(OCc1nc2scc(-c3ccccc3)c2c(=O)[nH]1)c1cccc([N+](=O)[O-])c1	HP1b binding inh inconclusive, JMJD2A Tudor inconclusive, Sfp inh inconclusive, G9a block 40µM
Oc1ccc(/C=N/Nc2ccc(Cl)nn2)cc1O	Sfp inh 79µM (no result: L3MBTL1 inh)
FC(F)(F)c1ccc(N2CCOCC2)c(NC2=NCCCCC2)c1	BAZ2B block inconclusive, G9a block 50µM
CC(=O)c1ccc2c(c1)N(C)c1ccccc1S2	none
C/C(=N\O)c1ccc2c3c([nH]c2c1)CCCC3	BAZ2B block 40µM, JMJD2A Tudor inconclusive, G9a block inconclusive
N#CC(=C=[N-])c1nc2ccccc2nc1-[n+]1cccc(NC(=O)c2ccccc2)c1	Sfp inh 8.9µM
COc1cc(CNn2c(C)n[nH]c2=S)cc(Cl)c1OCc1ccc(F)cc1	BAZ2B block inconclusive, G9a block inconclusive (no result: L3MBTL1 inh)
COc1ccc(NC(=O)c2nc(-c3ccc(C)cc3)n3c2CCCCC3)c(OC)c1	none (no result: Sfp inh, L3MBTL1 inh)
CN(C)/C=C1/C=C(c2ccccc2)OC1=O	Sfp inh 40µM, G9a block 35µM (no result: L3MBTL1 inh)
CC(C)C[C@H](NC(=O)c1[nH]cnc1C(=O)N[C@@H](C)C(=O)OCc1ccccc1)C(=O)OCc1ccccc1	none (no result: BAZ2B block, Sfp inh, G9a block)
Nc1cc2c(cc1O)CCCC2	HP1b binding inh inconclusive, JMJD2A Tudor 2.5µM, Sfp inh 4.5µM, L3MBTL1 inh inconclusive (no result: G9a block)
O=C(COC(=O)CC1CC2CCC1C2)Nc1ccccc1[N+](=O)[O-] (configuration not stated)	HP1b binding inh inconclusive, JMJD2A Tudor 50µM (no result: BAZ2B block, Sfp inh, G9a block)
Cc1ccccc1-n1nc2c(c1NC(=O)c1c(-c3ccccc3Cl)noc1C)CSC2	none
C/C(=N\Nc1ccc(S(=O)(=O)Nc2ccc(Cl)cc2)cc1[N+](=O)[O-])c1ccc(N2CCOCC2)cc1	HP1b binding inh inconclusive, BAZ2B block 7.9µM, JMJD2A Tudor 5µM, G9a block 8.9µM, L3MBTL1 inh inconclusive
O=C1[C@H]2[C@H]3[C@H](O)[C@H](O)C/C(=N/OCc4ccccc4)[C@@H]3CC[C@@H]2C(=O)N1Cc1ccc2c(c1)OCO2	none (no result: HP1b binding inh, BAZ2B block, JMJD2A Tudor, G9a block, L3MBTL1 inh)
